Potency data for 51 compounds are collected here from PubChem BioAssay AID720524 (National Center for Advancing Translational Sciences (NCATS), 2013).

The whole screen tested about 1,400 compounds, of which about 1,000 (71%) were called active. Another 12% or so got no clear call; they are omitted. Calls follow the shape of the dose curve; as a rule, active = well fitted inhibition curve with a large enough effect; inconclusive = small, poorly fitted or top-dose-only effect; inactive = no such curve, though single readings can be large or run the other way. So high a share suggests a set chosen from earlier hits. The list is a sample of the results. A structure can be active in one record and inactive in another.
Potency is read from the fitted curve at half-maximal effect.

This test in a line: Nrf2 qHTS screen for inhibitors: Nrf2 A549 ARE-Fluc Confirmation Assay for Hit Validation. Also: nearly all actives have a fitted effect of over 65% in size. As to conditions: A549 ARE-firefly luciferase reporter, luminescence; series mostly up to 46.1 µM. The text has this: Nrf2 is a transcription factor that maintains cellular redox homoestasis and protects cells from xenobiotics. Nrf2 binds to the antioxidant response element (ARE) to induce gene expression of a broad spectrum of genes that encode for antioxidants. […] Finding a small molecule that act as an inhibitor of Nrf2 function would represent a novel therapeutic target that could lead to improvement in survival of patients undergoing chemo- and/or radio- therapy.
In collaboration with the Biswal laboratory, a cell based, luminescence assay (BugLite) was developed to detect the Nrf2 activity using the A549 ARE_Fluc cells (AID 493153). This assay was coupled with a fluorescence based (CellTiter Fluor) cytotoxicity assay to identify and exclude toxic compounds. This coupled assay was used to evaluate selected compounds for hit validation. The data herein is the result of the BugLite assay where decrease in luminescence signal = inhibition of Nrf2 activation. Inhibition is the desired outcome for this assay.
NIH Chemical Genomics Center [NCGC]
NIH Molecular Libraries Probe Centers Network [MLPCN]
Assay Submitter (PI): Shyam Biswal, Johns Hopkins University
[1] Shibata T., et al., Genetic alteration of Keap1 confers constitutive Nrf2 activation and resistance to chemotherapy in gallbladder cancer. Gastroenterology, 2008.
[2] Sjoblom T., et al., The consensus coding sequences of human breast and colorectal cancers. Science, 2006.
Five uL of cell suspension was dispensed into 1536-well white TC-treated plate using the Kalypsys dispenser to achieve a density of 5000 cells/well in all columns except column 1. The plates were incubated at 37deg C at 5% CO2 for 2 hours before 23 nL of compounds were added with the Kalypsys pin tool equipped with a 1,536-pin array. The control compounds Budesonide and Staurosporine were added at a concentration of 2mM. Budesonide was also added as a 1:10 titration, starting at 200uM, to achieve the dose-response control signal. The plates were incubated for 18-24 hour at 37deg C, 5% CO2 followed by a 5ul addition of 5% FBS OPTI-MEM growing media in column 1 as negative control. One microliter of 5x CellTiter Fluor (Promega) was added to each well and the assay plates were incubated at 37deg C, 5% CO2 for 30 minutes. The fluorescence signal was read using the PerkinElmer ViewLux plate reader (Ex = 405 nm /Em = 525 nm) for a 3 second exposure. After the signal was taken, 3 uL of 3x BugLite was dispensed into all wells. The plates were then incubated at room temperature for 15 minutes. A second ViewLux read (40 sec exposure) was performed to detect the luminescence signal. Cytotoxicity was assessed through the first fluorescent read while biochemical activity against Nrf2 was measured in the luminescent read. The data was normalized to the positive and negative controls.
With `C[n+]1ccc(/C=C/c2c[nH]c3ccccc23)cc1`, the Potency is 1.46 µM (active).

Regarding `O=C(CCC(=O)N1CCN(S(=O)(=O)c2ccc(Cl)cc2)CC1)NCc1cccc(C(F)(F)F)c1`, the Potency is 8.2 µM (active).

With `Brc1c(CSc2nncc3ccccc23)nc2ccccn12`, the Potency is 6.51 µM (active).

Take `Cc1ccc(S(=O)(=O)N2CCN(c3ncnc4ccccc34)CC2)cc1`: the Potency is 7.31 µM (active).

Consider `COc1ccc(CCNc2cc(N3CCN(C(=O)c4ccccc4OC)CC3)ccc2[N+](=O)[O-])cc1OC`, for which the Potency was 4.11 µM (active).

For `CN(Cc1cccnc1)C(=O)c1cc(COc2ccc3ncccc3c2)on1`, the Potency is 5.8 µM (active).

On to `COc1ccc(OC)c(Cc2cnc3nc(N)nc(N)c3c2C)c1`, for which the Potency is 9.2 µM (active).

`Cc1oc2c(F)c(F)c(F)c(F)c2c1S(=O)(=O)Nc1cccc(C(F)(F)F)c1`: the Potency is 14.6 µM (active).

Turning to `OCCCNc1nccc(-c2cc(Nc3cccc(Cl)c3)ncn2)n1`, the Potency is 1.46 µM (active).

On to `CC(=NNC(=S)N1CCCCCC1)c1ccccn1`, for which the Potency was 2.59 µM (active).

In the case of `CC(=O)Nc1ccc(Nc2c3ccccc3nc3ccccc23)cc1`, the Potency is 1.64 µM (active).

In the case of `COc1ccc(CCNC(=O)c2ccc(CS(=O)(=O)c3ccc(Br)cc3)o2)cc1OC`, the Potency was 14.6 µM (active).

Turning to `CC(=O)N1c2ccc(S(=O)(=O)N3CCCC(C(=O)Nc4cccc(Cl)c4)C3)cc2CC1C` (stereo unspecified), the Potency is 11.6 µM (active).

With `CC(=O)N1CCCc2cc(S(=O)(=O)N3CCCC(C(=O)N4CCN(c5cccc(Cl)c5)CC4)C3)ccc21` (stereo unspecified), the Potency is 7.31 µM (active).

As to `Cc1ccc(NS(=O)(=O)c2cccs2)cc1S(=O)(=O)N1CCCCCC1`, the Potency entry was “inactive”.

Take `O=C(CSc1nnc2c(n1)[nH]c1ccccc12)NC1CCCCC1`: the Potency is 2.31 µM (active).

For the compound `COc1ccc(C(=O)C[n+]2ccc(N)c(C)c2C)cc1`, the Potency was 6.51 µM (active).

Turning to `CC(C)Cn1c(N)c(C(=O)COC(=O)CN2C(=O)C3CC=CCC3C2=O)c(=O)n(C)c1=O` (stereo unspecified), the Potency was 5.8 µM (active).

For `N#CC(C#N)=CN=c1ccn(Cc2ccc(Cl)cc2Cl)cc1`, the Potency was 4.11 µM (active).

Take `Cc1cccc(N2CCN(C(=O)CCS(=O)(=O)c3ccc4c(c3)NC(=O)C(C)S4)CC2)c1C` (stereo unspecified): the Potency was 18.4 µM (active).

For `CCCOc1ccc(Cc2c(Cl)nc(SC)nc2NC)cc1`, the Potency was 6.51 µM (active).

Consider `CC(C)(C)c1ccc(Oc2ccc(N)cc2)cc1`, for which the Potency was 5.17 µM (active).

In the case of `O=C(Nc1ccc(Br)cn1)C1CCN(S(=O)(=O)c2cccs2)CC1`, the Potency was 5.8 µM (active).

As to `CC(C)(C)n1ncc2c(=O)n(Cc3ccc(C(=O)c4ccccc4)cc3)cnc21`, the Potency was 1.3 µM (active).

As for `CCCCCCCCn1c2c(c(=N)c3c1CCC3)CCCC2`, the Potency was 6.51 µM (active).

On to `O=C(CN1C(=O)c2ccccc2S1(=O)=O)N1CCc2ccccc21`, for which the Potency is 3.66 µM (active).

Turning to `CC1(C)CC(N2CCN(C(c3ccccc3)c3ccccc3)CC2)=CC(=[N+]2CCCCC2)C1`, the Potency was 4.61 µM (active).

As to `O=c1[nH]c(SCc2cccc(F)c2)nc2ccccc12`, the Potency result is “inactive”.

Regarding `CCNS(=O)(=O)c1ccc(CCC(=O)N2CCN(c3cc(Cl)ccc3C)CC2)cc1`, the Potency was 23.1 µM (active).

As for `CCCN(c1ccc(C(C)C)cc1)S(=O)(=O)c1c(C)[nH]c(=O)[nH]c1=O`, the Potency result was “inactive”.

As to `CCCOc1ccc(C(=O)Nc2ccc3oc(-c4cccc(Cl)c4Cl)nc3c2)cc1`, the Potency is 16.4 µM (active).

Take `O=C(CC(O)(C(F)(F)F)C(F)(F)F)Nc1ccc(Cl)c(Cl)c1`: the Potency was 2.59 µM (active).

As to `CCOC(=O)c1cnc(-n2nc(C)cc2C)nc1NNc1cc(C)nc(-c2ccccc2)n1`, the Potency is 5.17 µM (active).

As for `CC1(C)O[C@@H]2CC3C4C[C@H](F)C5=CC(=O)C=CC5(C)C4C(O)CC3(C)[C@]2(C(=O)CO)O1` (stereo partly specified), the Potency is 0.0082 µM (active).

On to `COc1cccc(-c2nnc(NC(=O)c3ccc(S(=O)(=O)N(CC(C)C)CC(C)C)cc3)o2)c1`, for which the Potency is 2.59 µM (active).

As to `CCCCNc1nc2c(c(=O)n(C)c(=O)n2C)n1Cc1cccc(OC)c1`, the Potency was 9.2 µM (active).

Consider `CCC(C)(C)c1ccc(Oc2ccc(NC(=O)COC(=O)C3=COCCO3)cc2)cc1`, for which the Potency is 10.3 µM (active).

Turning to `COc1ccc(CC(=O)Nc2nc(-c3ccc(F)c(F)c3)cs2)cc1OC`, the Potency was 5.8 µM (active).

Turning to `Cc1c(Cl)cccc1NC(=O)Cn1cc(C(=O)c2cccs2)c2ccccc21`, the Potency is 5.8 µM (active).

For the compound `CCC(C)N1C(=O)S/C(=C/c2ccc(Sc3nc4ccccc4[nH]3)o2)C1=O` (stereo unspecified), the Potency was 20.6 µM (active).

With `CC(=O)N1c2ccc(S(=O)(=O)N3CCCC(C(=O)NCc4ccc(Cl)cc4)C3)cc2CC1C` (stereo unspecified), the Potency is 7.31 µM (active).

As to `c1ccc(C(=NNc2nc3ccccc3s2)c2ccccn2)cc1`, the Potency was 11.6 µM (active).

Take `O=C(Nc1ccncc1)c1c(F)cccc1F`: the Potency was 10.3 µM (active).

As to `O/N=C(\C[n+]1ccccc1)c1ccc(Br)cc1`, the Potency was 6.51 µM (active).

As to `Cc1ccc(S(=O)(=O)N2C[C@@H]3CCCC[C@@H]3[C@@H](C)[C@H]2c2cn(Cc3ccccc3)c3ccc(F)cc23)cc1`, the Potency is 5.17 µM (active).

On to `Cc1ccc(NC(=O)C2CC(=O)N(c3ccc4c(c3)OCCO4)C2)cc1S(=O)(=O)N1CCCCCC1` (stereo unspecified), for which the Potency is 20.6 µM (active).

Take `Cn1nccc1C(=O)NC1CCCc2c1cnn2-c1ccc(F)cc1F` (stereo unspecified): the Potency was 2.59 µM (active).

With `Cc1csc[n+]1CCC1CCCCC1`, the Potency is 9.2 µM (active).

`CC1CCN(S(=O)(=O)c2ccc(NC(=O)C3CC(=O)N(c4ccccc4)C3)cc2)CC1` (stereo unspecified): the Potency result was “inactive”.

Regarding `O=C1C=C(c2ccnc3cc(Cl)ccc23)C[C@@H](c2ccc3c(c2)OCO3)C1`, the Potency is 7.31 µM (active).

For `COCCn1c(SCC(=O)Nc2ccccc2F)nc2c(c1=O)SCC2`, the Potency result was “inactive”.
